# Measurements as given in publication PMC4336329 (PLoS ONE, 2015).
# Screen size: about 310,000 compounds; about 14,000 (4.5%) showed an effect of 50% or more. Effects have a minus sign here. This is one part of a sample in which strong results are shown more often than they occur.
# Target: human ether-à-go-go-related gene (hERG) potassium channel (human, UniProt Q12809)
# Test: primary screen, population patch clamp on CHO cells stably expressing hERG; higher = less effect of the substance
# 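Note: peak tail current of the secondary pulse compared with the same well before compound.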
# human ether-à-go-go-related gene (hERG) potassium channel, sequence (Q12809 whole entry, looked up): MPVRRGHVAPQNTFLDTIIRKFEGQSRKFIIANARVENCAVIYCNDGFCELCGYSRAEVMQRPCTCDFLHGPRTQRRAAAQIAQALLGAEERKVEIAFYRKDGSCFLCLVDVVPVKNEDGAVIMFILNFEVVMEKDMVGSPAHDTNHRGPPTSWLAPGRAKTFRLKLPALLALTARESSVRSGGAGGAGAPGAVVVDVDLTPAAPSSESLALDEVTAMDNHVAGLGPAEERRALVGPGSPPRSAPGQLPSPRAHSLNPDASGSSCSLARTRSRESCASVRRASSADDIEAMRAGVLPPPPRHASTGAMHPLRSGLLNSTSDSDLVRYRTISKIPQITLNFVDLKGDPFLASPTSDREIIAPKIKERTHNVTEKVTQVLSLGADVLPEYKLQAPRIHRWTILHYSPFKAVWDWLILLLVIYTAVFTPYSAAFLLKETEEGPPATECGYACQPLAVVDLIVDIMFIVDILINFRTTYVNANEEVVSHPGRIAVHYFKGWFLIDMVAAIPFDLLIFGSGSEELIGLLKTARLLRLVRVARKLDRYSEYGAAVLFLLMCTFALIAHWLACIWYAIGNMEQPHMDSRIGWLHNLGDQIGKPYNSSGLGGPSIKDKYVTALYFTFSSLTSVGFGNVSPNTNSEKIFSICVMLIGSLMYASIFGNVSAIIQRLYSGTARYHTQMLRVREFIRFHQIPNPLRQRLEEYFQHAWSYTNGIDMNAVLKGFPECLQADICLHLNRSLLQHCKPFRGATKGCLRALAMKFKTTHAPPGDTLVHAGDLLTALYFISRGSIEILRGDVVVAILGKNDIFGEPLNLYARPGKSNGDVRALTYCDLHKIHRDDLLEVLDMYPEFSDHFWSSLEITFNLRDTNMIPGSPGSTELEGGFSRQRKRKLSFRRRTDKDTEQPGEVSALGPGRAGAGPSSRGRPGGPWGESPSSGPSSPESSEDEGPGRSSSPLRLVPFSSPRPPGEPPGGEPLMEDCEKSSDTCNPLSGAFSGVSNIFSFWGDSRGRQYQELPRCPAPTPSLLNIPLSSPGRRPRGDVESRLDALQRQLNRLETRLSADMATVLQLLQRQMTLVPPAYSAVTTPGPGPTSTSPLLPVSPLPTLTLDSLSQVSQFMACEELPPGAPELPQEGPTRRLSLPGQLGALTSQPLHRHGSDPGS
row,Compound,"hERG current change (%, negative = inhibition) at 10uM"
1,Cl.O=C(C(c1ccccc1)c1ccccc1)N1CCN(CC(O)COc2ccccc2)CC1 (centres unmarked),-13.7%
2,Cn1cc(CNCc2ccccc2OCC(O)CN2CCc3ccccc3C2)cn1 (centres unmarked),-0.11%
3,COc1cc(CC(=O)N(C)CC(=O)Nc2cc(C)ccc2C)cc(OC)c1OC,11%
4,CSc1ccc(S(=O)(=O)NCC(=O)OCC(=O)NCCc2ccccc2)cc1[N+](=O)[O-],9.18%
5,COc1ccccc1OCCNC(=O)c1ccc2c(c1)CCC2,-5.96%
6,Cc1nc2sccn2c(=O)c1CCN1CCC(=C(c2ccccc2)c2ccc(F)cc2)CC1,-78%
7,Cc1cc(NC(=O)CCC(=O)N(c2ccccc2)C(C(=O)NC2CCCC2)c2ccncc2)no1 (centres unmarked),2.53%
8,Cc1cc(OCC(=O)NCC(O)c2ccccc2)c2c3c(c(=O)oc2c1)CCC3 (centres unmarked),16.1%
9,COc1cccc(NC(=S)N(CCN2CCCCC2)Cc2ccco2)c1,-43.9%
10,CC1(C)CC(=O)C=C(N2CCNCC2)C1,14.9%
11,CN(C)NC(=S)Nc1ccc(S(=O)(=O)N2CCCCC2)cc1,-5.26%
12,Nc1nc(CN2CCN(c3ccccc3F)CC2)nc(N2CCCc3ccccc32)n1,-11.7%
13,Cc1ccc2nc3c(cc(C(N)=S)c(=N)n3CCCOC(C)C)c(=O)n2c1,-74.4%
14,Cc1nc(N2CCN(c3ccccn3)CC2)c2c(C)c(C(=O)Nc3ccc(F)cc3F)sc2n1,-57.9%
15,O=C(/C=C/Nc1ccc(S(=O)(=O)Nc2ncccn2)cc1)c1cccs1,4.26%
16,CC1(C)NC(C(=O)O)Cc2c1[nH]c1ccccc21 (centres unmarked),3.65%
17,CCCCc1cc(=O)oc2cc(OCC(=O)N[C@@H](Cc3ccccc3)C(=O)O)ccc12,6.13%
18,COc1ccc(Nc2nc(N3CCCC3)c3ccccc3n2)cc1.Cl,-70%
19,CN1/C(=C/c2cccc[n+]2C)Sc2ccccc21.[I-],-22.7%

row,Compound,"hERG current change (%, negative = inhibition) at 10uM"
1,CN(C)CCOc1ccccc1Cc1ccccc1.O=C(O)CC(O)(CC(=O)O)C(=O)O,-61.9%
2,COc1ccc(Nc2ncnc3c2cnn3Cc2ccccc2)cc1,-18.1%
3,CN1CCc2cc(Cl)c(O)cc2[C@@H](c2ccccc2)C1.Cl,-56%
4,Cc1cc(C)cc(NC(=O)COC(=O)CC2CCCC2)c1,-0.633%
5,CC(=O)Nc1ccc(NC(=O)CSc2nnc(-c3cccs3)n2C)cc1,-7.69%
6,COc1ccc(Cl)cc1NC(=O)COC(=O)c1c(-c2ccccc2)noc1C,-2.53%
7,COc1ccc(CC(=O)Nc2cc(C)ccn2)cc1,6.87%
8,CN(c1ccccc1C(=O)Nc1cccc([N+](=O)[O-])c1)S(=O)(=O)c1ccccc1,-63.2%
9,O=S1(=O)CCOC[C@H](Cc2ccccc2)N1Cc1ccccc1,-37.8%
10,CC(=O)NC(C)c1nc2ccccc2n1C(C)C (centres unmarked),-10.2%
11,COc1ccc2c(-c3ccccc3)cc(SCC(=O)N(C)C)nc2c1,-22.9%
12,Cl.Fc1ccc(Nc2nc(NCc3ccco3)c3ccccc3n2)cc1,-37.2%
13,CC(C)(C)OC(=O)NNC(=O)NC12CC3CC(CC(C3)C1)C2,-4.97%
14,CC(C)(C)n1nnnc1C(c1cccnc1)N1CCN(c2cccc(C(F)(F)F)c2)CC1.Cl (centres unmarked),-53.3%
15,CS(=O)(=O)N(CC(=O)N1CCCCCC1)c1cccc([N+](=O)[O-])c1,-32.7%
16,CCCc1[nH]n(-c2ccc([N+](=O)[O-])cc2)c(=O)c1C=NCCN1CCNCC1,-47.1%
17,CN1CCC(=O)N([C@H](CO)c2ccccc2)CC1,3.76%
18,CCOCCCn1c(SCC(=O)Nc2ccccc2OC)nc2ccccc2c1=O,-45%
19,CCCCN(CC)C(=O)Cn1cnc2ccc(S(=O)(=O)N3CCC(C)CC3)cc2c1=O,-57%

row,Compound,"hERG current change (%, negative = inhibition) at 10uM"
1,Cc1ccc(C)c(OCCCN2CCc3ccccc3C2)c1.Cl,-49.4%
2,Cc1ccccc1-c1cc2nc(C)c(Cl)c(=O)n2[nH]1,-8.26%
3,Cc1ccc(OCC(O)CN2CCN(CC(O)COc3ccc(C)cc3Cl)CC2)c(Cl)c1 (centres unmarked),-24.3%
4,COc1ccc(NS(=O)(=O)c2cccc(C(=O)NCC3(N4CCOCC4)CCCCC3)c2)cc1,-36.7%
5,O=C(CN1CCCCC1)Nc1ccc(NC(=O)c2ccc(Cl)cc2)cc1Cl,13.7%
6,O=[N+]([O-])c1ccc(N2CCN(CCO)CC2)cc1NCc1ccco1,-32.2%
7,C1=C(c2ccccc2)Nc2ncnn2C1c1ccccc1 (centres unmarked),-5.26%
8,CNCCOc1ccccc1-c1ccccc1.O=C(O)C(=O)O,-5.68%
9,Cc1ccc(S(=O)(=O)N2CCCCC2)cc1NC(=O)c1cc2ccccc2o1,-7.85%
10,C=CCn1c(NCCc2ccccc2)nc2c1c(=O)n(C)c(=O)n2C,-1.17%
11,CCOC(=O)C1C(=O)C=C(c2ccc(Br)cc2)CC1c1ccco1 (centres unmarked),-23.2%
12,O=C1C=C(c2ccc(F)cc2OCc2ccccc2)C[C@@H](c2ccc(Cl)cc2)C1,6.91%
13,COCCn1c(SCCOc2ccccc2)nc2ccccc2c1=O,-6.1%
14,COC(=O)C(NNc1ccc(F)cc1)(NC(=O)c1ccccc1)C(F)(F)F (centres unmarked),-3.67%
15,O=C(Nc1ccc(S(=O)(=O)NCc2ccco2)cc1)c1ccc2ccccc2n1,-0.235%
16,O=c1oc2cc(O)c(Cl)cc2c2ccccc12,3.98%
17,COc1ccc(-c2cc(C(=O)N3CC4(C)CC3CC(C)(C)C4)no2)cc1OC (centres unmarked),-20.1%
18,O=C(c1ccc(Br)c([N+](=O)[O-])c1)N1CCN(Cc2ccccc2)CC1,-61.2%
